Screening data (PubChem BioAssay)
Shown are actives, neighbours in structure and some others; about 4.2% of the full set was active somewhere.
TCR activator: activates T cell receptor signaling | primary human leukocytes, anti-CD3, IL-2 HTRF, 48 h | Potency, µM (series often up to 9.22 µM), for the others: top-dose activation of IL-2 secretion, actives largely listed as activators | 330,000 tested, under 10 active | AID 504894; note: % of control where 0% means no effect
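1) Mix primary human leukocytes, a-CD3 beads and compound. 2) Incubate 48 hr. 3) Add HTRF IL-2 reagents (a-IL-2-K, a-IL-2-d2).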
uPA surface inh: cell surface uPA generation inhibition; cell surface uPA generation assay, qHTS; Potency, µM (titrated, usually from 38.3 µM), without a hit: at the highest dose activity change, negative = inhibition, hits mostly inhibitors; 0.31% of 330,000 active; AID 540303; active = well fitted inhibition curve with a large enough effect; inconclusive = small, poorly fitted or top-dose-only effect; inactive = no such curve, though single readings can be large or run the other way; tested in mouse RAW 264.7 cells; note: potency is the fitted concentration of half-maximal effect; % is set by controls: 0 for no effect and ±100 for the full control effect; nearly all actives have a fitted effect of over 55% in size
ClpP mod: qHTS Assay for Activators of ClpP; purified B. subtilis ClpP, FRET peptide cleavage, 20 min; 1.9% of 340,000 active; ATP-dependent Clp protease proteolytic subunit (Bacillus subtilis (strain 168)), P80244; Potency, µM (titrated, usually from 57.5 µM), inactives show top-dose activity change, negative = active; active = well fitted falling curve with a large enough effect; inconclusive = small, poorly fitted or top-dose-only effect; inactive = no such curve, though single readings can be large or run the other way; note: potency is the fitted concentration of half-maximal effect; the source files actives as falling curves though it sought activators and does not explain the sign; nearly all actives have a fitted effect of over 65% in size
Target sequence (P80244 whole entry, looked up): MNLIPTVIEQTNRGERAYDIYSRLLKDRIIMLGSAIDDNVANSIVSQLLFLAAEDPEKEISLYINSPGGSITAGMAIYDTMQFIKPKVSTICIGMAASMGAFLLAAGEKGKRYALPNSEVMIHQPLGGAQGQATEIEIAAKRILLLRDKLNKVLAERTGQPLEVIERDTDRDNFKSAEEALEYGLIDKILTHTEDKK
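FRET quenching reversal measured ClpP activation: 10 microg/mL B. subtilis ClpP at pH 8 with the FRET-FV decapeptide, read at 430 nm after 320 nm excitation. The 20-min minus 0-min signal was scaled between DMSO/no-enzyme wells and ADEP (5.8 microM final).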
Sfp inh: blocks B. subtilis Sfp PPTase activity; Biochemical Sfp PPTase activity, qHTS; Q9F4F7; Potency, µM, for the others: largest response in the series, negative = inhibition, hits mostly inhibitors; 3.5% of 310,000 active;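 note: the enzyme is Sfp with the accession as filed and its product quenches rhodamine fluorescence; potency is the fitted concentration of half-maximal effect; 0% = enzyme reaction without inhibitor and -100% = no enzyme wells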
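Step 1, compound plus 15 nM Sfp-PPTase, 15 min, room temperature. Step 2, add rhodamine-CoA (5 uM) and BHQ-2-YbbR (12.5 uM). Step 3, read 525/598 nm fluorescence at 0 and 30 min.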
Active calls of the source: *; ? = inconclusive; · = no result given; ! = a repeat was not active; [ ] = dose if it differs, or a comment. Unless noted, calls come from the whole dose curve; as a rule, active = well fitted curve in the direction sought with a large enough effect; inconclusive = small, poorly fitted or top-dose-only effect, or another doubt; inactive = no such curve, though single readings can be large; an effect the other way counts as inactive or inconclusive.

SMILES	TCR activator	uPA surface inh	ClpP mod	Sfp inh
COc1ccccc1N1CCN(C(=O)c2cccc(C(=O)N3CCN(c4ccccc4OC)CC3)c2)CC1	3.0%	-1.3%	·	17.2%
CCCCCCC(=O)Nc1cc2c(C)cc(=O)oc2cc1C	-0.2%	-2.7%	-2.2%	-16.6%
Cn1c(SCC(=O)Nc2ccccc2)nnc1-c1ccc2nonc2c1	7.0%	3.5%	·	6.7%
CN(c1ccccc1)c1ccc(/C=C/[N+](=O)[O-])cc1	-0.1%[46.1 µM]	-4.9%	·	17.8µM*
CCOc1ccccc1CNS(=O)(=O)c1ccc(-c2cnc(C3CC3)o2)cc1	-0.9%	0.282µM*	4.4%	9.9%
CCOc1ccc2oc(=O)cc(C)c2c1	4.7%	-2.5%	31.6µM*	-2.0%
COc1ccc(CCNc2oc(-c3ccco3)nc2C#N)cc1	2.6%[46.1 µM]	1.5%	28.2µM*	-1.3%
O=C(NNC(=S)Nc1ccccc1)Nc1ccccc1	-1.8%	-8.1%	·	7.08µM*
Oc1c(Br)cc(Br)cc1-c1nc2ccccc2s1	·	·	-4.7%	·
Cc1ccccc1-n1c(-c2ccc(=O)[nH]n2)n[nH]c1=S	-0.1%	-2.5%	·	70.8µM*
CC1(C)Cc2c(C#N)c(N3CCN(C(=O)c4ccccc4Cl)CC3)nc(-c3ccco3)c2CS1	2.0%	8.5%	28.2µM*	-99.5%
O=C(/C=C/c1ccco1)N(Cc1cccc(Br)c1)C1CCS(=O)(=O)C1 (stereo not given)	2.0%	2.9%	-0.3%	?
COC(=O)c1cc2oc3ccccc3c2n1Cc1c(F)cccc1Cl	·	·	2.51µM*	·
CCc1c(C)sc(NC(=S)Nc2cccnc2)c1C(=O)OC	-5.4%	·	1.0%	20µM*
Cn1c(=O)n(Cc2ccccc2Cl)c2ccccc21	0.3%	-0.4%	·	?
COc1cccc(-c2sc3ccc(OC)cc3c2-c2ccc(O)cc2)c1	-0.2%	25.4%	28.2µM*	·
O=C(NCc1ccccc1)Nc1cccn(Cc2ccc(F)cc2)c1=O	0.9%[46.1 µM]	1.0%	31.6µM*	-10.4%
O=[N+]([O-])c1ccc(C2=NN(c3ccccc3)C(c3ccco3)C2)cc1 (stereo not given)	-4.0%	10.5%	?	-21.1%
Nc1c(C(=O)NCCN2CCOCC2)c2nc3ccccc3nc2n1-c1ccccc1	1.3%	-5.8%	11.2µM*	?
O=c1c(-c2cc(F)cc(F)c2)nc2cnc(N3CCOCC3)nc2n1Cc1cccs1	·	·	·	19.2%
Cc1ccc(S(=O)(=O)/N=C(/c2ccc(F)cc2)N2CCCC2)cc1	3.4%	-1.9%	0.7%	-8.0%
CCN1/C(=C/C=C/C=C/c2sc3ccccc3[n+]2CC)Sc2ccccc21	·	·	-2.3%	44.7µM*
O=c1c(-c2cccs2)nc2cnc(N3CCNCC3)nc2n1Cc1cccs1	·	·	·	17.8µM*
O=[N+]([O-])c1ccc(C(=S)N2CCN(Cc3ccccc3)CC2)cc1	2.7%	3.2%	-1.2%	-17.4%
O=C(Nc1nnc(SCc2cc(=O)n3cc(Cl)ccc3n2)s1)c1cccc(F)c1	·	·	-7.9%	·
SMILES	TCR activator	uPA surface inh	ClpP mod	Sfp inh
COc1ccc(-c2cn3c(n2)sc2cc(C(=O)NCCc4ccccc4)ccc23)cc1	·	·	-13.5%	·
CCN(CC)S(=O)(=O)c1ccc(N2CCOCC2)c(NC(=O)c2nn(C(C)C)c(=O)c3ccccc23)c1	·	·	-1.8%	·
CC(=O)Nc1ccc(S(=O)(=O)N(C)CC(=O)OCC(=O)c2ccc[nH]2)cc1	-1.9%	4.1%	-0.6%	·
O=c1[nH][nH]c(=S)n1C1CCCCC1	-1.2%	-0.4%	·	2.82µM*
Cc1nc(NC(=O)c2ccccc2)sc1-c1csc(Nc2ccc(C(=O)O)cc2)n1	5.2%	2.4%	·	-23.4%
O=C(Nc1ccccc1)Nc1csc2ccccc12	1.4%	0.7%	·	50.1µM*
CCN(CC)c1ccc(/C=N/NC(=O)Nc2ccccc2)cc1	-0.6%	-18.5%	4.0%	-8.1%
COc1ccc(CCNC(=O)Cn2c(=O)n(-c3cc(OC)c(OC)c(OC)c3)c(=O)c3ccccc32)cc1OC	·	·	-1.0%	·
Cc1cc(NC(=O)Cc2ccsc2)ccc1Br	-9.2%	4.5%	-1.6%	2.9%
COc1ccc(Cn2c(=O)c3c(nc(NCCO)n3C)n(C)c2=O)cc1	6.9%	-5.0%	3.55µM*	11.9%
CCc1nc(N2CCN(C(=O)c3ccco3)CC2)c(C#N)c2c1COC(C)(C)C2	0.4%	2.8%	3.4%	13.9%
CC(OC(=O)c1cc2c(ccc3ccccc32)oc1=O)c1nc2ccccc2s1 (stereo not given)	-0.9%[46.1 µM]	-4.3%	2.82µM*	4.3%
O=C(CN1C(=O)c2cccnc2Oc2ccc(Cl)cc21)NCCCN1CCCCC1	·	·	-4.0%	·
O=C(NC1CC1)c1ccc2nc(-c3ccco3)c(-c3ccco3)nc2c1	·	·	-21.1%	·
Fc1ccccc1/C=N/n1cc(-c2ccccc2)[nH]c1=S	-5.0%	-1.0%	·	89.1µM*
CN1CCN(CCCNC(=O)Cn2c(-c3cccs3)cc3cc(Cl)ccc32)CC1	·	·	31.6µM*	·
COc1ccc2oc(C(=O)OCC(=O)N(Cc3ccccc3)C(C)C)c(C)c2c1	1.5%	-8.0%	31.6µM*	·
CCc1ccccc1NC(=O)c1ccc(F)c(S(=O)(=O)N2CCN(c3ccccc3OC)CC2)c1	·	·	-1.6%	·
CC(C)(C)n1nnnc1C(c1ccncc1)N(Cc1ccccc1)Cc1ccco1 (stereo not given)	1.0%	-3.2%	-4.8%	50.1µM*
COc1ccccc1NC(=S)N/N=C1\CC(C)(C)Oc2ccc(O)cc21	2.6%	11.2%	25.1µM*	37.9%
COCCNc1ncnc2c1cnn2-c1ccc(Cl)cc1	-5.6%	-4.1%	22.4µM*	19.4%
C=CCn1cc(/C=N/Nc2nc3ccccc3[nH]2)c2ccccc21	-4.1%[46.1 µM]	-2.7%	-0.8%	15.8µM*
Oc1ccccc1OCc1nc2ccccc2s1	-1.0%	-5.2%	0.3%	?
CCC(Nc1ncnc2ccc(-c3c(C)noc3C)cc12)c1ccccc1 (stereo not given)	·	·	·	-18.2%
CN1CCc2cccc3c2[C@H]1Cc1ccc(O)c(O)c1-3	5.3%	?	?	39.8µM*
Cc1noc(/C=C/c2ccco2)c1S(=O)(=O)N1CCC(C(=O)NCc2ccco2)CC1	0.6%	-10.3%	-11.8%	19.4%
CC(C)(C)NC(=O)COC(=O)CNC(=O)c1cc(Cl)cc([N+](=O)[O-])c1	-9.3%[46.1 µM]	?	1.3%	19.6%
Cc1ccc(S(=O)(=O)c2nnn3c2nc(NCc2cccs2)c2sccc23)cc1C	·	·	-14.4%	·
Cc1nc2cc(-c3cccs3)[nH]n2c(=O)c1C	-6.0%	0.2%	14.1µM*	·
N#CCCN1CCN(C(=S)c2ccc(-c3ccc(Cl)c(Cl)c3)o2)CC1	11.4%	7.8%	6.3%	50.1µM*
